# Most compounds without a hit are left out; they make up all but 1.5% or so of the library.
# RAD54 branch: inhibitors of human RAD54 branch migration, primary screen, biochemical, fluorescence, single point. DNA repair and recombination protein RAD54-like (Homo sapiens), Q92698. RAD54 Holliday junction branch migration, FAM/BHQ fluorescence. inhibition, % at 10.4 µM. 360,000 compounds, 0.14% hits. AID 602329, 2012;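 active = mean normalized replicate activity at least 40 and at least half of replicates scoring 40 or more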;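 note: 0% = median of neutral control wells and 100% = median of positive control wells; inhibitors cause a drop in the FAM fluorescence signal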
# CFTR F508del cor: F508del CFTR correction, initial screen, CFBE line, single point | activity (quench increase), % at 7.58 µM | 350,000 compounds, 0.36% hits | AID 720511, 2013 | CFBE cells, YFP halide quenching; stimulated with forskolin plus potentiator P3; % fluorescence drop versus neutral controls;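 active = mean added fluorescence quench of at least 8% versus neutral control, with both replicates also reaching 8%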;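 note: cells transiently co-express mutant CFTR-F508del with the halide-sensitive YFP; corrector assay measuring rescue of mutant channel to the surface after 24 h compound exposure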
# N-glyco inh: increase of ERlucT glycosylation luciferase signal, primary screen, N-linked glycosylation inhibitor project, D54 ERlucT cells, luminescence, set 2. D54 ERlucT glycosylation luciferase reporter, 24 h; percent of 100 nM tunicamycin response. reporter increase, % at 12.5 µM. 360,000 compounds, 0.23% hits;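 active = mean luciferase reporter signal, scaled so untreated is 0 and the glycosylation-blocking control 100, at or above a set limit in every replicate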;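 note: luciferase carries N-glycosylation sites so blocking glycosylation raises the light; 0% = median of neutral control wells and 100% = median of 100 nM tunicamycin wells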
# PvdQ acylase: P. aeruginosa PvdQ acylase inhibitors, primary screen, biochemical, fluorescence, plate reader and imaging, single point. PvdQ acylase [Pseudomonas aeruginosa LESB58]. purified PvdQ acylase. inhibition, % at 10 µM. 340,000 compounds, 0.063% hits; in the data active = inhibition above about 30%, passing the limit was not always enough;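 note: 0% = vehicle neutral wells and 100% = reference inhibitor wells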
# dFosB act-1: activators of delta FosB homodimer, primary screen, biochemical, fluorescence polarization, TAMRA-CDK5 oligo, single point. Protein FosB (Mus musculus), P13346. purified delta FosB; percent of positive-control signal above neutral wells. activation, % at 25 µM. 340,000 compounds, 0.99% hits. AID 493131, 2011;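 active = mean activation above about 17%, with every replicate also reaching it, limit read from the data, passing the limit was not always enough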
# RAD52 anneal inh: RAD52 DNA annealing inhibitors, primary screen, biochemical, FRET, single point, set 2; DNA repair protein RAD52 homolog (Homo sapiens), P43351; recombinant RAD52 DNA annealing, FRET fluorescence; inhibition, % at 18.7 µM; 360,000 compounds, 0.46% hits;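 active = every replicate showing at least 50% inhibition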
# Target sequence (P43351 whole entry, looked up): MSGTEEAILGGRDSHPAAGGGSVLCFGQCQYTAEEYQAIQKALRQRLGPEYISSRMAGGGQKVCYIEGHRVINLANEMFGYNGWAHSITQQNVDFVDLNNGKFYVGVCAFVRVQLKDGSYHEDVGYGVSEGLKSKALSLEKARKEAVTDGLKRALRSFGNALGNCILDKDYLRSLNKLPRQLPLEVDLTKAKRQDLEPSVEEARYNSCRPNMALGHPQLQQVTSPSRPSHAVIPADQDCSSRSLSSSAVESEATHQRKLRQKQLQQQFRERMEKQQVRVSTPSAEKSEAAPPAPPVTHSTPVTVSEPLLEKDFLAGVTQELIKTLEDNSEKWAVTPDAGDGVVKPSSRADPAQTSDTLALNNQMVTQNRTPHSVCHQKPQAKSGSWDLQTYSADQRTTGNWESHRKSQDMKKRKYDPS
# dFosB act-2: activators of mouse delta FosB DNA binding, confirmation, biochemical, fluorescence polarization, TAMRA-CDK5 oligo, cherry-picked samples | shares compounds with dFosB act-1 | purified delta FosB; normalised: neutral wells 0, positive control 100 | activation, % at 24.9 µM | 2,400 tested, under 10 active | AID 588690, 2011;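 active = highest replicate activation at or above 34% and every replicate reaching that threshold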;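 note: higher polarization means more probe DNA bound by delta FosB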
# Rad54 DNA ctr: DNA binding of candidate compounds, dose response, artefact control for RAD54 inhibitor project, biochemical, fluorescence polarization, cherry-pick. shares compounds with RAD54 branch. Acridine orange-DNA displacement, 20 min. AC50, µM (series often up to 35 µM), inactives show at the top dose activity change, negative = DNA binding. 460 compounds, 8% hits;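 active = signal drop giving an AC50 within twice the top valid tested concentration of each sample, actives reach about 35 µM in these data; inactive = activity opposite to expected, plus the rest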;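 note: polarization loss reports compound binding to salmon sperm DNA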
# Starred values were filed as active, the others as inactive; i = inactive; / = not tested or not shown.
SMILES,RAD54 branch,CFTR F508del cor,N-glyco inh,PvdQ acylase,dFosB act-1,RAD52 anneal inh,dFosB act-2,others
N#Cc1ccc(-c2ccc(OCC(=O)NCC(=O)Nc3ccc(F)c(F)c3F)cc2)cc1,6.0,-3.3,-4.6,-21.9,41.8*,-5.1,6.7,
O=C(CCC(=O)Nc1ccccc1Cl)NNC(=O)COc1ccc([N+](=O)[O-])cc1,-6.3,-7.3,1.1,0.7,16.7*,-6.8,-1.6,
COc1ccccc1Cn1c(/C=C/c2ccccc2)nc2ccccc21,/,/,-7.7,-7.6,-1.0,/,/,
CCCSc1nc2c(cnn2-c2ccccc2)c(=O)[nH]1,-6.2,0.8,-4.4,-10.3,-1.3,-3.4,/,
CCCN1C[C@H](C)[C@@H](OC)CN(C)C(=O)c2ccc(NC(=O)c3cccc(F)c3)cc2OC[C@H]1C,1.0,-1.2,/,/,/,3.3,/,
CCOc1cc2[nH]c(=O)n(Cc3ccc(C(=O)NCCCN4CCC(C)CC4)cc3)c(=O)c2cc1OCC,59.8*,3.3,-1.8,-12.1,25.9*,48.0,4.1,Rad54 DNA ctr=-9.1%
C[C@@H]1CN([C@@H](C)CO)S(=O)(=O)c2ccc(C#Cc3ccc(F)cc3)cc2O[C@H]1CN(C)C(=O)NC1CCCCC1,-1.7,4.8,/,/,/,-4.8,/,
Cc1cccc(Nc2nc(N)c([N+](=O)[O-])c(NCc3ccco3)n2)c1,7.0,3.4,-5.3,4.8,53.0*,-11.6,4.7,
Nc1nc(NCC(=O)O)nc(NCc2ccccc2)c1[N+](=O)[O-],9.2,-1.4,1.9,-3.4,2.9,-25.6,/,
Cc1cc(C)cc(NC(=O)c2ccc(NC(=O)c3ccco3)cc2)c1,-12.8,-0.7,-1.6,0.9,-3.7,-15.5,/,
CCOc1ccc2[nH]c3c(=O)n(CCc4ccc(OC)cc4)cnc3c2c1,3.6,-1.9,1.8,4.5,18.3*,-10.0,-1.4,
Cc1ccc2nc(-c3cccc(Br)c3)cc(C(=O)NC3=NCCS3)c2c1,/,2.1,-5.1,-5.4,43.9*,-6.3,-0.8,
Cc1ccc2nc(C)cc(Nc3ccc([N+](=O)[O-])cc3)c2c1,/,-6.9,-11.7,12.3,63.4*,-31.2,1.4,
CCCSc1nc2c(cnn2-c2ccc(F)cc2)c(=O)[nH]1,-6.1,-0.2,-1.9,-4.4,47.9*,-24.4,-6.6,
O=C1C2C3C=CC(C4CC34)C2C(=O)N1CCc1ccccc1 (stereo unspecified),0.1,/,1.1,1.0,-9.2,/,/,
O=C(Nc1ccccc1)N[C@H]1CC[C@@H](CCNS(=O)(=O)c2cccc(F)c2)O[C@@H]1CO,-0.7,-1.7,/,/,/,-5.1,/,
NC(=O)Nc1ccc(C(=O)OCC(=O)Nc2sccc2C(N)=O)cc1,6.2,-1.6,1.0,6.9,17.2*,-37.0,-7.0,
COc1ccccc1NC(=O)Cn1nnc(C(=O)Nc2ccccc2)c1N,-8.3,/,1.2,-13.5,33.3*,/,6.4,
COc1cc(S(=O)(=O)Nc2ccc(C)cc2)ccc1N=Cc1c(C)c(C#N)c(=O)n(C)c1O,/,2.3,0.7,-8.3,127.6*,i,-2.5,
CCCC(=O)Nc1ccc2c(c1)C(=O)N(C)[C@H]1CC[C@@H](CC(=O)NCCc3ccccc3)O[C@H]1CO2,4.5,-1.5,/,/,/,-10.3,/,
CNC[C@@H]1OCCCC[C@@H](C)Oc2ccc(NS(C)(=O)=O)cc2C(=O)N([C@@H](C)CO)C[C@@H]1C,-5.2,-2.2,/,/,/,-9.2,/,
O=C(Nc1ccc2oc(=O)ccc2c1)c1ccc(-c2cccc(Cl)c2)o1,/,-2.3,-6.4,-7.2,98.6*,-27.4,3.7,
COc1cccc(/C=N/NC(=O)CCn2c3ccccc3c3ccccc32)c1,/,/,-3.5,-1.6,23.7*,-9.7,2.5,
COc1ccc(CC(=O)Nc2nnc(-c3cccc([N+](=O)[O-])c3)s2)cc1,4.9,-0.6,0.5,3.2,22.3*,-19.7,0.6,
COc1ccc(C(=O)CN2CCN(CCN3C(=O)c4cccc5cccc(c45)C3=O)CC2)cc1,64.0*,2.0,9.3,-14.1,42.0*,-5.5,6.6,Rad54 DNA ctr=-18.9%
SMILES,RAD54 branch,CFTR F508del cor,N-glyco inh,PvdQ acylase,dFosB act-1,RAD52 anneal inh,dFosB act-2,others
COc1ccc(NC(=O)N2[C@@H]3CNC[C@H]2C3c2ccc(-c3cccc(OC)c3)cc2)cc1 (stereo partly specified),/,-4.4,/,/,/,41.1,/,
Cc1c(O)ccc2c(CN3CCN(C/C=C/c4ccccc4)CC3)cc(=O)oc12,/,-1.5,-5.2,-3.7,18.2*,-13.2,7.3,
O=C(NCc1ccc(F)cc1)[C@H]1N[C@H]2c3ccc(-c4ccccc4)c(=O)n3C[C@H]2[C@@H]1CO,-12.1,/,/,/,/,-10.3,/,
CC(=O)N1[C@@H]2Cn3c(ccc(-c4ccccc4)c3=O)[C@H]1[C@@H](C(=O)N1CCN(C)CC1)[C@@H]2CO,2.5,0.0,/,/,/,3.7,/,
Cc1cccc(Nc2nc(NCc3ccco3)nc(N)c2[N+](=O)[O-])c1,-16.8,-0.6,-2.4,-5.5,5.3,-8.9,/,
CCn1c(=S)sc2c(=O)n(CC(=O)Nc3ccccc3OC)c(C)nc21,/,-3.5,-1.9,4.0,-3.4,-7.6,/,
C=CCOc1c(/C=N\NC(N)=O)cccc1OC,-9.5,2.2,-0.1,-10.1,-4.8,-7.5,/,
C[C@H]1CN([C@@H](C)CO)C(=O)c2c(c3ccccc3n2C)-c2ccccc2CO[C@@H]1CN(C)Cc1ccc(Oc2ccccc2)cc1,/,-2.3,/,/,/,-1.6,/,
COc1ccc(N(CC(=O)NC2CCS(=O)(=O)C2)S(=O)(=O)c2ccc(Cl)c(Cl)c2)cc1 (stereo unspecified),0.8,1.8,-4.3,-2.2,43.2*,-1.0,2.5,
O=C(NCCCN1CCOCC1)[C@H]1[C@H](CO)[C@H]2Cn3c(cccc3=O)[C@@H]1N2C(=O)C1CCCC1,/,-0.6,/,/,/,5.5,/,
COc1ccc2cc(OCC(=O)NNC(=O)Nc3ccc(C(C)=O)cc3)ccc2c1,3.2,0.9,0.0,-17.1,99.3*,-14.9,5.2,

# High-throughput results deposited in PubChem BioAssay by Broad Institute.
